Results: PubChem BioAssay AID1159580 (chemical genetic matrix, 2015)
Several values for one entry are separate records, joined by “and”; a condition that tells them apart may be missing. Equal entries are not always repeated. The whole screen tested about 5,500 compounds, of which about 2,000 (36%) were called active. Another 18% or so got no clear call; they are omitted. Rule as the data show it: active = normalized growth mostly below about 0.91 (no sharp cut-off); inconclusive = no clear call, values can overlap the other calls; inactive = mostly above about 0.92. Some of the results follow.

Test: chemical genetic growth profiling, strain panel (AID 1159580);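 also: tested at 20 µM; growth read once vehicle control cultures reached saturation at 30 °C; 1 = growth at the plate median or of vehicle wells; lower values mean less growth of the strain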
Conditions: S. cerevisiae deletion strains, growth OD

Measured: normalized growth

COc1cc(C(=O)O)cc(OC)c1O
inactive: locus YBR021W, strain FUR4, stronger effect = lower value 1.08 | locus YBR229C, strain ROT2, stronger effect = lower value 0.951 | locus YCL029C, strain bik1, stronger effect = lower value 0.976 | locus YDL035C, strain GPR1, stronger effect = lower value 1.01 | locus YDL074C, strain BRE1, stronger effect = lower value 0.961 | locus YDL101C, strain DUN1, stronger effect = lower value 0.982 | locus YDL185W, strain tfp1, stronger effect = lower value 0.987 | locus YDL192W, strain arf1, stronger effect = lower value 0.98 | locus YDR101C, strain arx1, stronger effect = lower value 0.972 | locus YDR150W, strain NUM1, stronger effect = lower value 0.979 | locus YDR162C, strain NBP2, stronger effect = lower value 1.01 | locus YDR318W, strain mcm21, stronger effect = lower value 1 | locus YDR388W, stronger effect = lower value 0.978 | locus YDR502C, strain sam2, stronger effect = lower value 0.982 | locus YEL061C, strain CIN8, stronger effect = lower value 0.986 | locus YER110C, stronger effect = lower value 0.977 | locus YER155C, strain BEM2, stronger effect = lower value 1 | locus YER167W, strain BCK2, stronger effect = lower value 1 | locus YGL078C, strain dbp3, stronger effect = lower value 0.986 | locus YGL086W, strain mad1, stronger effect = lower value 0.978 | locus YGL248W, strain PDE1, stronger effect = lower value 0.985 | locus YGR135W, strain pre9, stronger effect = lower value 1.05 | locus YGR229C, strain SMI1, stronger effect = lower value 1.01 | locus YGR252W, strain gcn5, stronger effect = lower value 1.04 | locus YHR030C, strain SLT2, stronger effect = lower value 1.04 and 0.994 | locus YHR079C, strain IRE1 (second series), stronger effect = lower value 0.977 | locus YHR079C, strain IRE1, stronger effect = lower value 1.02 | locus YHR094C, strain hxt1, stronger effect = lower value 0.984 | locus YHR129C, strain ARP1, stronger effect = lower value 0.997 | locus YHR200W, strain rpn10, stronger effect = lower value 0.98 | locus YIL066C, strain RNR3, stronger effect = lower value 0.981 | locus YIL073C, strain SPO22, stronger effect = lower value 0.983 | locus YIL125W, strain kgd1, stronger effect = lower value 0.987 | locus YIR030C, strain dcg1, stronger effect = lower value 0.988 | locus YJL095W, strain BCK1, stronger effect = lower value 1.03 and 0.981 | locus YJL134W, strain LCB3, stronger effect = lower value 0.994 | locus YJL168C, strain set2, stronger effect = lower value 0.975 | locus YJL187C, strain SWE1 (second series), stronger effect = lower value 0.971 | locus YJR043C, strain POL32, stronger effect = lower value 0.991 | locus YJR066W, strain TOR1, stronger effect = lower value 0.96 | locus YJR075W, strain HOC1, stronger effect = lower value 0.997 | locus YKL009W, strain mrt4, stronger effect = lower value 0.983 | locus YKL068W, stronger effect = lower value 0.989 | locus YKL085W, strain MDH1 (second series), stronger effect = lower value 0.983 | locus YKL085W, strain MDH1, stronger effect = lower value 0.983 | locus YKR001C, strain vps1, stronger effect = lower value 0.981 | locus YLR039C, strain RIC1, stronger effect = lower value 0.952 | locus YLR058C, strain SHM2, stronger effect = lower value 0.98 | locus YLR102C, strain apc9, stronger effect = lower value 0.985 | locus YLR113W, strain HOG1, stronger effect = lower value 1.01 | locus YLR262C, strain YPT6, stronger effect = lower value 0.963 | locus YLR268W, strain sec22, stronger effect = lower value 0.991 | locus YLR330W, strain CHS5, stronger effect = lower value 0.996 | locus YLR342W, strain FKS1 (second series), stronger effect = lower value 1.05 | locus YLR371W, strain rom2, stronger effect = lower value 0.965 | locus YLR418C, strain cdc73, stronger effect = lower value 1.01 | locus YML016C, strain PPZ1, stronger effect = lower value 0.984 | locus YML032C, strain rad52, stronger effect = lower value 0.975 | locus YML124C, strain tub3, stronger effect = lower value 0.979 | locus YMR078C, strain ctf18, stronger effect = lower value 0.977 | locus YMR223W, strain ubp8, stronger effect = lower value 1.04 | locus YMR307W, strain GAS1, stronger effect = lower value 1.01 | locus YNL067W, strain RPL9B, stronger effect = lower value 0.962 | locus YNL128W, strain TEP1, stronger effect = lower value 0.989 | locus YNL183C, strain NPR1, stronger effect = lower value 0.979 | locus YNL233W, strain BNI4, stronger effect = lower value 0.982 | locus YNL250W, strain rad50, stronger effect = lower value 0.976 | locus YNL271C, strain bni1, stronger effect = lower value 0.987 | locus YNL298W, strain CLA4, stronger effect = lower value 0.994 | locus YNL307C, strain MCK1, stronger effect = lower value 0.987 | locus YNR052C, strain pop2, stronger effect = lower value 0.993 | locus YOL012C, strain htz1 1.1 | locus YOL147C, strain pex11, stronger effect = lower value 0.984 | locus YOR061W, strain CKA2, stronger effect = lower value 0.964 | locus YOR069W, strain VPS5, stronger effect = lower value 0.995 | locus YOR136W, strain idh2, stronger effect = lower value 0.971 | locus YOR144C, strain elg1, stronger effect = lower value 0.991 | locus YOR184W, strain ser1, stronger effect = lower value 0.992 | locus YOR231W, strain MKK1, stronger effect = lower value 1.04 | locus YOR316C, strain cot1, stronger effect = lower value 0.97 | locus YPL241C, strain CIN2, stronger effect = lower value 0.999 | locus YPL256C, strain CLN2, stronger effect = lower value 1.04 | locus YPR119W, strain clb2, stronger effect = lower value 0.97 | locus YPR141C, strain kar3, stronger effect = lower value 0.969 | locus YPR163C, strain tif3, stronger effect = lower value 0.989 | locus YPR167C, strain met16, stronger effect = lower value 0.988 | strain wtn01, stronger effect = lower value 1
